# Reference: PubChem BioAssay (Tox21)
# Results filed as inconclusive are left out. Activity calls are given as the source filed them. Calls follow the shape of the dose curve; as a rule, active = well fitted cell-killing curve with a large enough effect in the repeat runs; inconclusive = weak or mixed curves, or effect the other way; inactive = no such curve, though single readings can be large or run the other way.
# Assay: qHTS assay to identify small molecule agonists of the estrogen receptor alpha (ER-alpha) signaling pathway in the presence of an antagonist - cell viability counter screen (AID 1259386);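 also: cells exposed to compounds for 22 h at 37 °C before the viability read; nearly all actives have a fitted effect of over 30% in size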
# Settings: VM7Luc4E2 viability, CellTiter-Fluor fluorescence, 22 h; series mostly up to 92.4 µM; activity change, negative = cytotoxicity: at the top concentration
# Excerpt: National Center for Advancing Translational Sciences [NCATS]
# NIH Chemical Genomics Center [NCGC]
# U.S. Environmental Protection Agency [EPA]
# National Institutes of Environmental Health Sciences [NIEHS]
# National Toxicology Program [NTP]
# U.S. Food and Drug Administration [FDA]
# Estrogen receptor (ER), a member of nuclear hormone receptor plays an important role in development, metabolic homeostasis and reproduction. Two subtypes of ER, ER-alpha and ER-beta, have similar expression patterns with some uniqueness in both types. Endocrine disrupting chemicals (EDCs) and their interactions with steroid hormone receptors like ER causes disruption of normal endocrine function. Therefore, it is important to understand the effect of environmental chemicals in ER signaling pathway. For identifying ER agonists, VM7Luc4E2 cell line has been used in the current assay.
# VM7Luc4E2 cell line (provided by Denison MS, University of California) endogenously expresses full-length ER-alpha and is stably transfected with a plasmid containing four estrogen responsive elements (ERE) upstream of a luciferase reporter gene. This current screening for measuring luciferase reporter gene activity using VM7Luc4E2 cells against Tox21 10K library collection is a confirmation study on agonist mode screening in presence of ER-antagonist (ICI-182,780) at 10.0nM final concentration. The cytotoxicity of the compounds was tested in parallel by measuring the cell viability using CellTiter-Fluor assay system (Promega, Madison, WI) in the same wells.
# Tox21 Assay Protocol Summary:
# VM7Luc4E2 cells were cultured in phenol red free assay medium containing 10% charcoal stripped FBS for 5 days prior to the assay. The cells were dispensed at 4,000 cells in 4uL of assay medium per well into white wall/solid-bottom 1536-well plates (Corning Life Sciences, Corning, NY) using a Multidrop Combi (Thermo Fisher Scientific Inc., Waltham, MA) dispenser. After the assay plates were incubated at 37C and 5% CO2 for 24hr, 1uL of 10.0nM (final concentration) ICI-182,780 or assay buffer was added using two separate tips of Flying Reagent Dispenser (FRD, Aurora Discovery, San Diego, CA). Then 23nL of compounds dissolved in DMSO at 15 concentrations and positive controls or DMSO only was transferred to the assay plates by a Pintool station (Wako, San Diego, CA). The assay plates were incubated at 37C and 5% CO2 for 22hr. After 21hr incubation at 37C, 1uL/well CellTiter-Fluor reagent (Promega Corporation, Madison, WI) was added to each well using FRD and after 1hr incubation at 37C and 5% CO2, the fluorescence signal was measured on ViewLux plate reader (PerkinElmer, Shelton, CT).
# % is scaled to controls: 0 for no effect and ±100 for the full control effect; potency is read from the fitted curve at half-maximal effect.
Compound,Potency,"activity change, negative = cytotoxicity"
C/C=C/C(=O)Oc1c(CCCCCC(C)C)cc([N+](=O)[O-])cc1[N+](=O)[O-],9.69 µM (active),
CN(C)c1ccc(N=NS(=O)(=O)O)cc1,38.6 µM (active),
O=C1NC2CCCCN2C12CCN(CCCN1c3ccccc3CCc3ccc(Cl)cc31)CC2 (stereo not given),29.8 µM (active),
COc1cccc(OC)c1O,,2.87% (inactive)
CCOC(=O)C1=C(C)NC(C)=C(C(=O)OCC)C1c1ccccc1/C=C/C(=O)OC(C)(C)C,,-8.98% [at 42.5 µM] (inactive)
C[C@]12CC[C@H]3C(=CCc4cc(O)ccc43)[C@@H]1CCC2=O,,-10.8% (inactive)
O=C=NCc1cccc(CN=C=O)c1,,1.12% [at 19 µM] (inactive)
Cc1cccc(C)n1,,1.92% (inactive)
[O]=[Zr],,4.62% (inactive)
CC(=O)O[C@@H]1C[C@@H]2CC[C@@]1(C)C2(C)C,,0.804% (inactive)
CCCCCCCCCCCCCC[n+]1ccccc1,54.5 µM (active),
c1cc[nH]c1,,2.91% (inactive)
CCc1cccc(C)c1,,0.818% (inactive)
CSc1c(Cl)c(Cl)c(Cl)c(Cl)c1Cl,,1.35% (inactive)
SCCCCCCCCS,,-0.987% (inactive)
CC(C)OC(=O)c1cc(C(=O)OC(C)C)cc([N+](=O)[O-])c1,,2.63% (inactive)
c1ccc(Nc2cccc3ccccc23)cc1,inactive,
CCOC(=O)COc1ccc(C)cc1,,1.64% (inactive)
CCCCCCCCCCCCCCCC,,-0.402% (inactive)
CC(C)(c1cc(Br)c(OCCO)c(Br)c1)c1cc(Br)c(OCCO)c(Br)c1,53.3 µM (active),

Compound,Potency,"activity change, negative = cytotoxicity"
CC(=O)OC1CCCCC1,,-8.69% (inactive)
Cc1oc(-c2ccccc2)nc1CCOc1ccc(C[C@H](Nc2ccccc2C(=O)c2ccccc2)C(=O)O)cc1,48.6 µM (active),
CCc1cccc(CC)c1NC(=O)C(=O)O,,4.9% (inactive)
O=S(O)O,,0.0003% [at 19 µM] (inactive)
CCCCCCCCCCCCCCNCCO,,-3.65% [at 42.5 µM] (inactive)
NC(=O)c1ccccc1N,,3.47% (inactive)
Clc1nc2ccccc2s1,,-9.22% (inactive)
Cc1cc(Nc2ccc(O)cc2)ccc1N,30.5 µM (active),
CC1CCCCC1,,0.922% (inactive)
O=C(O)c1cccc(Cl)n1,,2.91% (inactive)
CCN(CC)CCOc1ccc(C(O)(Cc2ccc(Cl)cc2)c2ccc(C)cc2)cc1 (stereo not given),,0.744% [at 42.5 µM] (inactive)
O=C1OC(OC(=O)c2cccnc2Nc2cccc(C(F)(F)F)c2)c2ccccc21 (stereo not given),,6.9% [at 42.5 µM] (inactive)
NC(=O)C(=O)N/N=C/c1ccc([N+](=O)[O-])o1,,-0.308% [at 42.5 µM] (inactive)
O=C1OC(=O)c2cccc3cccc1c23,,-2.91% (inactive)
CCOC(/C=C(\C)CCC=C(C)C)OCC,,0.538% (inactive)
Nc1ncnc2c1ncn2[C@@H]1O[C@H](COP(=O)(O)O)[C@@H](O)[C@H]1O,,0.429% [at 42.5 µM] (inactive)
CC(C)CCOCCC(C)C,,1.81% (inactive)
ClC/C=C\CCl,,0.697% (inactive)
CCCC(=O)OCC(COC(=O)CCC)OC(=O)CCC,,-4.47% (inactive)
CCC(C)c1ccccc1 (stereo not given),,0.779% (inactive)
